How the values were obtained:
Assay in all cases: SPOT peptide array binding signal intensity (averaged, normalized) (arbitrary units (background-subtracted, floor 0; scale differs between SH3 domains)); higher = stronger binding of the SH3 domain to the peptide
SpBzz1-D2 = target: SpBzz1-D2
Method in brief: (§1)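 E. coli BL21(DE3) was used to express GST-fused SH3 domains from four yeast species, which were then purified on glutathione Sepharose. These were incubated at 10 μg/ml in TBS-based blocking buffer overnight at 4°C on cellulose membranes carrying synthetic 15-mer peptides, in which cysteines were replaced by serines. Binding signal is the replicate average of normalized, background-subtracted spot intensity, in arbitrary units that differ between domains.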

SpCyk3 = target: SpCyk3
Method in brief: as §1

SpHof1 = target: SpHof1
Method in brief: as §1

SpHof1-2 = target: SpHof1-2
Method in brief: as §1

SpHof1-3 = target: SpHof1-3
Method in brief: as §1

SpHse1 = target: SpHse1
Method in brief: as §1

SpLsb1 = target: SpLsb1
Method in brief: as §1

SpLsb4 = target: SpLsb4
Method in brief: as §1

SpMyo1 = target: SpMyo1
Method in brief: as §1

SpNbp2 = target: SpNbp2
Method in brief: as §1

SpPex13 = target: SpPex13
Method in brief: as §1

SpRvs167 = target: SpRvs167
Method in brief: as §1

SpSla1-D1-D2 = target: SpSla1-D1-D2
Method in brief: as §1

SpSla1-D3 = target: SpSla1-D3
Method in brief: as §1

AgAbp1 = target: AgAbp1
Method in brief: as §1

AgBbc1 = target: AgBbc1
Method in brief: as §1

AgBem1-D1 = target: AgBem1-D1
Method in brief: as §1

AgBzz1-D1 = target: AgBzz1-D1
Method in brief: as §1

AgBzz1-D2 = target: AgBzz1-D2
Method in brief: as §1

AgCyk3 = target: AgCyk3
Method in brief: as §1

AgFus1 = target: AgFus1
Method in brief: as §1

AgHof1 = target: AgHof1
Method in brief: as §1

AgHse1 = target: AgHse1
Method in brief: as §1

AgLsb1 = target: AgLsb1
Method in brief: as §1

AgLsb4 = target: AgLsb4
Method in brief: as §1

AgMyo5 = target: AgMyo5
Method in brief: as §1

AgNbp2 = target: AgNbp2
Method in brief: as §1

AgRvs167 = target: AgRvs167
Method in brief: as §1

AgSho1 = target: AgSho1
Method in brief: as §1

AgSla1-D1-D2 = target: AgSla1-D1-D2
Method in brief: as §1

AgSla1-D3 = target: AgSla1-D3
Method in brief: as §1

CaAbp1-D1 = target: CaAbp1-D1
Method in brief: as §1

CaAbp1-D2 = target: CaAbp1-D2
Method in brief: as §1

CaBbc1 = target: CaBbc1
Method in brief: as §1

CaBem1-D1 = target: CaBem1-D1
Method in brief: as §1

CaBzz1-D1 = target: CaBzz1-D1
Method in brief: as §1

CaBzz1-D2 = target: CaBzz1-D2
Method in brief: as §1

CaCyk3 = target: CaCyk3
Method in brief: as §1

CaFus1 = target: CaFus1
Method in brief: as §1

CaHof1 = target: CaHof1
Method in brief: as §1

CaHse1 = target: CaHse1
Method in brief: as §1

CaLsb1 = target: CaLsb1
Method in brief: as §1

CaLsb4 = target: CaLsb4
Method in brief: as §1

CaMyo5 = target: CaMyo5
Method in brief: as §1

CaNbp2 = target: CaNbp2
Method in brief: as §1

CaRvs167 = target: CaRvs167
Method in brief: as §1

CaRvs167-3 = target: CaRvs167-3
Method in brief: as §1

CaSho1 = target: CaSho1
Method in brief: as §1

CaSla1-D1-D2 = target: CaSla1-D1-D2
Method in brief: as §1

CaSla1-D3 = target: CaSla1-D3
Method in brief: as §1

ScAbp1 = target: ScAbp1
Method in brief: as §1

ScBbc1 = target: ScBbc1
Method in brief: as §1

ScBem1-D1 = target: ScBem1-D1
Method in brief: as §1

ScBzz1-D1 = target: ScBzz1-D1
Method in brief: as §1

ScBzz1-D2 = target: ScBzz1-D2
Method in brief: as §1

ScCyk3 = target: ScCyk3
Method in brief: as §1

ScFus1 = target: ScFus1
Method in brief: as §1

ScHof1 = target: ScHof1
Method in brief: as §1

ScHse1 = target: ScHse1
Method in brief: as §1

ScLsb1 = target: ScLsb1
Method in brief: as §1

ScLsb2 = target: ScLsb2
Method in brief: as §1

ScLsb3 = target: ScLsb3
Method in brief: as §1

ScLsb4 = target: ScLsb4
Method in brief: as §1

ScMyo3 = target: ScMyo3
Method in brief: as §1

ScMyo5 = target: ScMyo5
Method in brief: as §1

ScNbp2 = target: ScNbp2
Method in brief: as §1

ScPex13 = target: ScPex13
Method in brief: as §1

ScRvs167 = target: ScRvs167
Method in brief: as §1

ScSho1 = target: ScSho1
Method in brief: as §1

ScSla1-D1-D2 = target: ScSla1-D1-D2
Method in brief: as §1

ScSla1-D3 = target: ScSla1-D3
Method in brief: as §1

SpAbp1-D1 = target: SpAbp1-D1
Method in brief: as §1

SpBbc1 = target: SpBbc1
Method in brief: as §1

SpBzz1-D1 = target: SpBzz1-D1
Method in brief: as §1

## RTIRKLPLMSLSEYF
SpBzz1-D2
  SPOT peptide array binding signal intensity: 1
SpCyk3
  SPOT peptide array binding signal intensity: 8.5
SpHof1
  SPOT peptide array binding signal intensity: 239
SpHof1-2
  SPOT peptide array binding signal intensity: 18
SpHof1-3
  SPOT peptide array binding signal intensity: 327
SpHse1
  SPOT peptide array binding signal intensity: 458
SpLsb1
  SPOT peptide array binding signal intensity: 3.5
SpLsb4
  SPOT peptide array binding signal intensity: 816
SpMyo1
  SPOT peptide array binding signal intensity: 7
SpNbp2
  SPOT peptide array binding signal intensity: 484
SpPex13
  SPOT peptide array binding signal intensity: 26
SpRvs167
  SPOT peptide array binding signal intensity: 20
SpSla1-D1-D2
  SPOT peptide array binding signal intensity: ≤ 0
SpSla1-D3
  SPOT peptide array binding signal intensity: 19

## SSSSTPPTLPPRRIE
AgAbp1
  SPOT peptide array binding signal intensity: 7.5
AgBbc1
  SPOT peptide array binding signal intensity: 673
AgBem1-D1
  SPOT peptide array binding signal intensity: 42
AgBzz1-D1
  SPOT peptide array binding signal intensity: 49
AgBzz1-D2
  SPOT peptide array binding signal intensity: ≤ 0
AgCyk3
  SPOT peptide array binding signal intensity: 2
AgFus1
  SPOT peptide array binding signal intensity: ≤ 0
AgHof1
  SPOT peptide array binding signal intensity: 55
AgHse1
  SPOT peptide array binding signal intensity: 42.5
AgLsb1
  SPOT peptide array binding signal intensity: 1840
AgLsb4
  SPOT peptide array binding signal intensity: 9180
AgMyo5
  SPOT peptide array binding signal intensity: 93.5
AgNbp2
  SPOT peptide array binding signal intensity: 10
AgRvs167
  SPOT peptide array binding signal intensity: 2660
AgSho1
  SPOT peptide array binding signal intensity: 1
AgSla1-D1-D2
  SPOT peptide array binding signal intensity: ≤ 0
AgSla1-D3
  SPOT peptide array binding signal intensity: ≤ 0
CaAbp1-D1
  SPOT peptide array binding signal intensity: 24
CaAbp1-D2
  SPOT peptide array binding signal intensity: 34.5
CaBbc1
  SPOT peptide array binding signal intensity: 1390
CaBem1-D1
  SPOT peptide array binding signal intensity: 4
CaBzz1-D1
  SPOT peptide array binding signal intensity: 16
CaBzz1-D2
  SPOT peptide array binding signal intensity: ≤ 0
CaCyk3
  SPOT peptide array binding signal intensity: 2
CaFus1
  SPOT peptide array binding signal intensity: 77
CaHof1
  SPOT peptide array binding signal intensity: 8.75
CaHse1
  SPOT peptide array binding signal intensity: 731
CaLsb1
  SPOT peptide array binding signal intensity: 57.5
CaLsb4
  SPOT peptide array binding signal intensity: 7260
CaMyo5
  SPOT peptide array binding signal intensity: ≤ 0
CaNbp2
  SPOT peptide array binding signal intensity: 76.5
CaRvs167
  SPOT peptide array binding signal intensity: 2810
CaRvs167-3
  SPOT peptide array binding signal intensity: 0.25
CaSho1
  SPOT peptide array binding signal intensity: ≤ 0
CaSla1-D1-D2
  SPOT peptide array binding signal intensity: 138
CaSla1-D3
  SPOT peptide array binding signal intensity: ≤ 0
ScAbp1
  SPOT peptide array binding signal intensity: ≤ 0
ScBbc1
  SPOT peptide array binding signal intensity: 61.5
ScBem1-D1
  SPOT peptide array binding signal intensity: 8
ScBzz1-D1
  SPOT peptide array binding signal intensity: 3
ScBzz1-D2
  SPOT peptide array binding signal intensity: 2
ScCyk3
  SPOT peptide array binding signal intensity: 2
ScFus1
  SPOT peptide array binding signal intensity: ≤ 0
ScHof1
  SPOT peptide array binding signal intensity: 122
ScHse1
  SPOT peptide array binding signal intensity: ≤ 0
ScLsb1
  SPOT peptide array binding signal intensity: 2090
ScLsb2
  SPOT peptide array binding signal intensity: 1570
ScLsb3
  SPOT peptide array binding signal intensity: 11000
ScLsb4
  SPOT peptide array binding signal intensity: 4800
ScMyo3
  SPOT peptide array binding signal intensity: 111
ScMyo5
  SPOT peptide array binding signal intensity: 17.5
ScNbp2
  SPOT peptide array binding signal intensity: ≤ 0
ScPex13
  SPOT peptide array binding signal intensity: 2100
ScRvs167
  SPOT peptide array binding signal intensity: 3870
ScSho1
  SPOT peptide array binding signal intensity: 56.5
ScSla1-D1-D2
  SPOT peptide array binding signal intensity: 6
ScSla1-D3
  SPOT peptide array binding signal intensity: 1.75
SpAbp1-D1
  SPOT peptide array binding signal intensity: ≤ 0
SpBbc1
  SPOT peptide array binding signal intensity: 0.5
SpBzz1-D1
  SPOT peptide array binding signal intensity: 219
SpBzz1-D2
  SPOT peptide array binding signal intensity: ≤ 0
SpCyk3
  SPOT peptide array binding signal intensity: 4
SpHof1
  SPOT peptide array binding signal intensity: 4.5
SpHof1-2
  SPOT peptide array binding signal intensity: 12.2
SpHof1-3
  SPOT peptide array binding signal intensity: 10
SpHse1
  SPOT peptide array binding signal intensity: 16
SpLsb1
  SPOT peptide array binding signal intensity: 3060
SpLsb4
  SPOT peptide array binding signal intensity: 6340
SpMyo1
  SPOT peptide array binding signal intensity: 594
SpNbp2
  SPOT peptide array binding signal intensity: ≤ 0
SpPex13
  SPOT peptide array binding signal intensity: 4
SpRvs167
  SPOT peptide array binding signal intensity: 3420
SpSla1-D1-D2
  SPOT peptide array binding signal intensity: ≤ 0
SpSla1-D3
  SPOT peptide array binding signal intensity: ≤ 0

Reference: the supplement of paper PMC4466140
